Source: PubChem BioAssay (The Scripps Research Institute Molecular Screening Center)
FBW7 activator: FBW7 E3 ligase activators, primary screen, biochemical, AlphaScreen, human | F-box/WD repeat-containing protein 7 (Homo sapiens), Q969H0 | AlphaScreen FBW7–phospho-cyclin E peptide binding, activator screen | normalized activity (activation), % at 26.1 µM | 650,000 compounds, 0.13% hits | AID 1259310, 2017; in the data active = normalized activity above about 1.9%;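 also: purified mutant Fbw7 with reduced substrate affinity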
TEAD-YAP block: TEAD-YAP interaction inhibition, primary screen, TEAD-YAP interaction inhibitor project, luminescence, HEK-TIYL cells; inhibition, % at 9.12 µM; TEAD-Gal4/YAP UAS-luciferase luminescence; 640,000 compounds, 1.4% hits; in the data active = inhibition above about 32%;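 also: 0% = median of test compound wells and 100% = reference inhibitor wells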
MITF primary: MITF inhibitors, primary screen, biochemical, AlphaScreen, human | Microphthalmia-associated transcription factor (Homo sapiens), O75030 | AlphaScreen MITF homodimerization, bead proximity signal | inhibition, % at 2.6 µM | 650,000 compounds, 0.91% hits | AID 1259374, 2018; in the data active = inhibition above about 50%;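 also: 0% = vehicle wells with protein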
Target sequence (O75030 whole entry, looked up): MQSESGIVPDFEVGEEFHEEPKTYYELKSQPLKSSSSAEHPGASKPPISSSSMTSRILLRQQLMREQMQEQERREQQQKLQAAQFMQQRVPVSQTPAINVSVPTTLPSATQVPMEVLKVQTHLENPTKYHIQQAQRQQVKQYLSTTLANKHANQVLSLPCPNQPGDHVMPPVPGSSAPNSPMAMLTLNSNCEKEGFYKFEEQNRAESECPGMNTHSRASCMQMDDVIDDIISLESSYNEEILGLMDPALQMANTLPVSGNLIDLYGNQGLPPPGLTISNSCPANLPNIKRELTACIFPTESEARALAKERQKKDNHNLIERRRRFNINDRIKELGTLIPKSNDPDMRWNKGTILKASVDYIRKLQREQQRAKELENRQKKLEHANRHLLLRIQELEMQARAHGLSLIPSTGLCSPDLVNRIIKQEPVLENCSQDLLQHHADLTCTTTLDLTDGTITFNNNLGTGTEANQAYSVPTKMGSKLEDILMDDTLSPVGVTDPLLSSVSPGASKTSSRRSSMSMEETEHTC
GPR151 ag: activators of human GPR151, primary screen, cell-based, PathHunter beta-arrestin, luminescence. PathHunter beta-arrestin GPR151 cells. activation, % at 11.2 µM. 650,000 compounds, 1% hits; in the data active = activation above about 4.9%;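 also: 0% = median of compound wells and 100% = cells with positive control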
MITF confirm: MITF inhibitors, retest of hits, confirmation, biochemical, AlphaScreen, triplicate; 4,700 compounds, 16% hits; shares compounds with MITF primary; AID 1259372, 2018; AlphaScreen MITF homodimerization, biotin/His-MITF beads; inhibition, % at 2.6 µM;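 active = inhibition above a cutoff derived from the DMSO control wells, cut at about 28% in these data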;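 also: 0% = MITF dimer wells with DMSO only; inhibitors lower the bead chemiluminescence by keeping MITF from dimerizing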
AlphaScreen DR: AlphaScreen optical interference compounds, dose response, counter-screen, biochemical, HTS | shares compounds with MITF primary | AlphaScreen optical interference counterscreen, cell-free | IC50, µM | 480 compounds, 6% hits | AID 1259373, 2018; call rule not given here
AS interf ctr: AlphaScreen optical interference compounds, counter-screen for MITF inhibitor project, biochemical, triplicate | shares compounds with MITF primary | 4,700 compounds, 7.6% hits | inhibition, % at 2.6 µM | LysRS AlphaScreen counterscreen, signal interference | AID 1259376, 2018;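 active = inhibition above a cutoff derived from the DMSO control wells, cut at about 30% in these data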
Active calls of the source: *; · = not tested or not shown. This is a sample that favours compounds with a hit; in the whole collection about 3.5% have one here.

SMILES	FBW7 activator	TEAD-YAP block	MITF primary	GPR151 ag	MITF confirm	AS interf ctr	others
COCCNCCOc1cc(C)ccc1C(C)(C)C	0	10	51*	-1	-14	-7
COc1ccc(CCNC(=O)C(C)N(c2ccc(C)cc2)S(C)(=O)=O)cc1 (stereo not given)	1	9	2	-1	·	·
CCn1c(SCC(=O)c2ccc(F)cc2)nnc1-c1cccnc1	0	-15	2	4	·	·
COc1cccc(CN2CCN(S(=O)(=O)c3ccccc3[N+](=O)[O-])CC2)c1	0	-2	66*	0	9	11
c1ccc(CCCN2CCN(Cc3ccncc3)CC2)cc1	0	6	69*	0	-9	-7
N=C1S/C(=C\c2ccco2)C(=O)N1c1nonc1N	0	-43	82*	-1	60*	2	AlphaScreen DR=>7
O=[N+]([O-])c1ccccc1OCCCCN1CCNCC1	0	-10	67*	0	4	6
COc1ccc(C2=NN(C(=O)c3cc(OC)c(OC)c(OC)c3)C(c3ccc(OC)c(OC)c3)C2)cc1OC (stereo not given)	0	21	2	2	·	·
CCc1ccc(S(=O)(=O)N2CCCC(c3nnc(CC(C)(C)C)o3)C2)cc1 (stereo not given)	0	13	6	1	·	·
CCOC(=O)N1CCN(Cc2ccc(O)c3ncccc23)CC1	-1	5	71*	0	50*	97*
CCCN(CCO)Cc1ccc(Cl)c(Cl)c1	0	7	16	2	·	·
COC(=O)c1cccc(NC(=O)c2ccc[n+](C)c2)c1	0	-3	-3	0	·	·
NC(=O)NCC12CC3CC(CC(C3)C1)C2	0	-7	-9	1	·	·
O=C(/C=C/c1ccccc1[N+](=O)[O-])N1CCCC1	0	-3	-1	1	·	·
O=C(CN1CCOCC1)Nc1ccccc1N1CCCCCC1	0	-2	69*	0	15	11
CCc1ccc(NC(=O)CSc2nnc(-c3ccncc3)n2CCCN(C)C)cc1	0	3	88*	-1	8	12
O=C(CSc1nsc(SCC(=O)Nc2ccc(Cl)c(Cl)c2)n1)Nc1ccc(Cl)c(Cl)c1	0	-10	59*	1	39*	11
Fc1cccc(F)c1CNCC1NCCc2ccccc21 (stereo not given)	0	8	78*	1	-3	9
CCN(CCN(C)C)Cc1ccc(F)c(F)c1	0	3	60*	-1	0	-5
CN(CCc1ccccn1)Cc1ccc(F)c(Br)c1	0	8	68*	-1	-9	-6
O=C(Nc1ccc2c(c1)CN(C(=O)c1ccco1)CC2)c1ccc(F)c(F)c1	0	-13	-1	1	·	·
CCOc1ccc(N2CSC3=C(C#N)C(c4cccs4)CC(=O)N3C2)cc1 (stereo not given)	0	-10	-13	1	·	·
Cc1ccsc1CN1CCN(Cc2ccc3c(c2)OCO3)CC1	0	0	56*	0	2	5
Clc1cccc(CSc2nc(NCc3ccco3)c3ccccc3n2)c1	0	4	0	0	·	·
CCn1nccc1C(=O)Nc1ccc(N=Nc2ccccc2)cc1	-1	-16	12	-2	·	·
SMILES	FBW7 activator	TEAD-YAP block	MITF primary	GPR151 ag	MITF confirm	AS interf ctr	others
Cc1cc(Cl)c(OCCCN2CCN(C)CC2)c(Br)c1	0	-6	65*	0	-4	-6
COc1ccc(OC)c(NC(=O)CC(C)S(=O)(=O)c2ccc3c(c2)OCC(=O)N3)c1 (stereo not given)	0	2	5	-1	·	·
CSc1nc(N)c2c(n1)NC1=C(C(=O)CC(C)(C)C1)C2c1ccncc1 (stereo not given)	0	-4	12	-1	·	·
Fc1cccc(CN2CCC(c3nc4ccc(-c5ccncc5)cc4[nH]3)CC2)c1	0	-12	17	-1	·	·
Cc1ccc(/C=C/C(=O)Nc2ccccc2Cl)o1	0	-44	52*	-1	24	26
COc1ccccc1CN1CCN(C(=O)c2cccnc2)CC1	0	0	57*	1	6	-8
COc1ccc(CN2CCN(C3CCCCC3)CC2)cc1OCc1ccccc1	0	12	62*	-1	-3	-4
CN1CCC(N(C)Cc2cccc3ccccc23)CC1	1	8	44	0	·	·
COc1ccc(S(=O)(=O)N2CCC(N3CCN(c4ccccc4F)CC3)CC2)cc1	0	9	52*	0	7	-1
COc1ccc(NC(=O)C2CN(S(=O)(=O)c3ccccc3)CCN2S(=O)(=O)c2ccccc2)cc1 (stereo not given)	0	10	9	2	·	·
CCOc1ccc(-n2c(SCC(=O)NC(C)(C)C)nnc2-c2ccoc2C)cc1	0	10	1	0	·	·
COc1ccc(CN2CCN(Cc3ccc(Cl)cc3)CC2)c2ccccc12	0	2	83*	0	13	20
CC(C)(C)CC(=O)Nc1nc2ccccc2s1	0	-49	19	0	·	·
C/C=C/c1ccc(OCCCN2CCN(CC)CC2)c(OC)c1	0	-9	63*	0	7	19
O=C(O)COc1cccc(/C=N/NC(=O)Cn2nnc(-c3ccccc3Cl)n2)c1	1	1	8	0	·	·
Cc1ccoc1C(=O)NCc1occc1C(=O)O	0	15	57*	-1	10	7
Cc1ccc(C(=O)N/C(=C/c2ccccc2Cl)C(=O)Nc2cccc(C)c2)cc1	0	8	8	-1	·	·
Cc1ccc(NS(=O)(=O)c2ccc(N=Cc3c(C)[nH]n(-c4ccc(C)c(C)c4)c3=O)cc2)cc1C	0	1	11	-1	·	·
CC(=O)c1ccc(C(=O)Nc2nccs2)cc1	0	19	23	-2	·	·
COc1ccc2c(c1)C(C)CC(C)(C)N2C(=O)CNCc1ccco1 (stereo not given)	0	-5	57*	0	12	10
CC(C)OC(=O)c1cc2n(n1)C(C(F)(F)F)CC(c1ccccc1)N2 (stereo not given)	0	-1	2	0	·	·
N#Cc1c(-c2ccc(Cl)cc2)cc(-c2ccccc2)nc1N	0	2	10	0	·	·
C=C(C)CN(CC)Cc1ccc([N+](=O)[O-])o1	0	-2	65*	1	23	16
CC(C)CN1C(=O)c2ccc(C(=O)NCc3ccc(C(=O)O)cc3)cc2C1=O	0	-4	-5	2	·	·
COCCNc1cc(-c2ccccn2)nc(-c2ccccn2)n1	-1	22	116*	1	118*	100*
CN(C)C(CNCC(=O)NC1CCCc2ccccc21)c1ccccc1 (stereo not given)	0	6	76*	0	22	56*
